Screens from PubChem.
Only some compounds are listed: those with a hit (about 3.5% of all), similar ones and a draw of the others.
MITF primary = MITF inhibitors, primary screen, biochemical, AlphaScreen, human. 0.91% of 650,000 active. AlphaScreen MITF homodimerization, bead proximity signal. Microphthalmia-associated transcription factor (Homo sapiens), O75030. inhibition, % at 2.6 µM; in the data active = inhibition above about 50%
GPR151 ag = activators of human GPR151, primary screen, cell-based, PathHunter beta-arrestin, luminescence; PathHunter beta-arrestin GPR151 cells; G-protein coupled receptor 151 (Homo sapiens), Q8TDV0; 1% of 650,000 active; AID 1508602, 2020; activation, % at 11.2 µM; in the data active = activation above about 4.9%
TEAD-YAP block = TEAD-YAP interaction inhibition, primary screen, TEAD-YAP interaction inhibitor project, luminescence, HEK-TIYL cells; inhibition, % at 9.12 µM; AID 1259422, 2018; 1.4% of 640,000 active; TEAD-Gal4/YAP UAS-luciferase luminescence; in the data active = inhibition above about 32%
FBW7 activator = FBW7 E3 ligase activators, primary screen, biochemical, AlphaScreen, human; F-box/WD repeat-containing protein 7 (Homo sapiens), Q969H0; AlphaScreen FBW7–phospho-cyclin E peptide binding, activator screen; normalized activity (activation), % at 26.1 µM; 0.13% of 650,000 active; in the data active = normalized activity above about 1.9%;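 also: purified mutant Fbw7 with reduced substrate affinity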
Target sequence (Q969H0 whole entry, looked up): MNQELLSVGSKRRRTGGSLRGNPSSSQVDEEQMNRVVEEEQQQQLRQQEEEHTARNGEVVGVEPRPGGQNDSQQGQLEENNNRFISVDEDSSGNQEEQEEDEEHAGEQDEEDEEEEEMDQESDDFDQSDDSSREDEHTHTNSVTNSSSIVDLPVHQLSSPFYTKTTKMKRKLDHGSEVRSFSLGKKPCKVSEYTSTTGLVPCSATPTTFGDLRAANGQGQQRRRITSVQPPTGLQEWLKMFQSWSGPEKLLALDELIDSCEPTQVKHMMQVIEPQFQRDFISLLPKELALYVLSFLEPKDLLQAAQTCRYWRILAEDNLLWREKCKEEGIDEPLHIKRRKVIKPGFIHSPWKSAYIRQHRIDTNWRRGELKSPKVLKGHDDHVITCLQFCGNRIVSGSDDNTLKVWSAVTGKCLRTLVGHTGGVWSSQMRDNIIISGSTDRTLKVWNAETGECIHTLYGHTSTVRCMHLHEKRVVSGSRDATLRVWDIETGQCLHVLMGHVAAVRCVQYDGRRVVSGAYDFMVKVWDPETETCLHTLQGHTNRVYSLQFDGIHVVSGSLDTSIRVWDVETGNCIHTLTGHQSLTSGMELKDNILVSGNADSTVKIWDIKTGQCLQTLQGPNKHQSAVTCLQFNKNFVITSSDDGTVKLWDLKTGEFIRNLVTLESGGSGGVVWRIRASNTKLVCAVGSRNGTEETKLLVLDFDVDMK
MITF confirm = MITF inhibitors, retest of hits, confirmation, biochemical, AlphaScreen, triplicate; inhibition, % at 2.6 µM; 16% of 4,700 active; AlphaScreen MITF homodimerization, biotin/His-MITF beads; shares compounds with MITF primary;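 active = inhibition above a cutoff derived from the DMSO control wells, cut at about 28% in these data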;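 also: inhibitors lower the bead chemiluminescence by keeping MITF from dimerizing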
AlphaScreen DR = AlphaScreen optical interference compounds, dose response, counter-screen, biochemical, HTS. shares compounds with MITF primary. AlphaScreen optical interference counterscreen, cell-free. 6% of 480 active. IC50, µM; call rule not given here
AS interf ctr = AlphaScreen optical interference compounds, counter-screen for MITF inhibitor project, biochemical, triplicate | shares compounds with MITF primary | LysRS AlphaScreen counterscreen, signal interference | AID 1259376, 2018 | 7.6% of 4,700 active | inhibition, % at 2.6 µM;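 active = inhibition above a cutoff derived from the DMSO control wells, cut at about 30% in these data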
Numbers stand for hits; . = inactive; / = no result given.

SMILES	MITF primary	GPR151 ag	TEAD-YAP block	FBW7 activator	MITF confirm	AS interf ctr	others
O=C(c1ccc(F)cc1)N1CCN(Cc2cccnc2)CC1	72	.	.	.	.	.
CCc1ccc(CN2CCN(C3CCCC(C)C3)CC2)cc1 (stereo not given)	64	.	.	.	.	.
CCOc1ccc(C(=O)NC(CC)CC)cc1OCC	.	.	.	.	/	/
CC1CCC(N2CCN(CC3CC=CCC3)CC2)CC1 (stereo not given)	62	.	.	.	.	.
O=C(O)c1ccc(NC2OC(CO)C(O)C2O)cc1 (stereo not given)	66	.	.	.	57	.	AlphaScreen DR=.
COc1ccc(CN2CCC3(CCC(CNC(=O)c4ccco4)O3)CC2)c(Cl)c1OC (stereo not given)	.	.	.	.	/	/
CCOc1cc(CN2CCC(C(=O)NCC3CCCO3)CC2)ccc1O (stereo not given)	58.3	.	.	.	.	.
N#Cc1cc([N+](=O)[O-])ccc1NC(=O)COC(=O)c1cc(-c2ccco2)nc2ccccc12	51	.	.	.	41	.	AlphaScreen DR=.
CC(=C/C(=O)O)/C=C/c1ccoc1	75	.	.	.	57	.	AlphaScreen DR=.
CCn1c(SCC(N)=O)nc2ccc(I)cc2c1=O	.	.	.	.	/	/
Cn1c(CN(Cc2ccccc2)Cc2ccccc2)c(-c2ccccc2)c2cc([N+](=O)[O-])ccc21	.	.	.	.	/	/
C=CCN1CCN(C(c2ccc(OC)cc2OC)c2nnnn2CC2CCCO2)CC1 (stereo not given)	.	.	.	.	/	/
COc1ccc(N(/C=C2\Sc3ccccc3C2=O)C(=O)c2ccco2)cc1	.	.	.	.	/	/
CS(=O)(=O)N(CC(=O)Nc1cccc(Cl)c1)c1ccccc1	.	.	.	.	/	/
Fc1ccccc1C1C=C(c2ccc(Br)cc2)Nc2nc3ccccc3n21 (stereo not given)	.	.	.	.	/	/
CCOc1ccc(NC(=O)C2CCN(c3nc4ccc(OCC)cc4s3)CC2)cc1	.	.	.	.	/	/
O=C(Nc1ccc(S(=O)(=O)Nc2nccs2)cc1)c1sc2cc(Cl)ccc2c1Cl	.	.	.	.	/	/
CC1CCCCC1NS(=O)(=O)c1ccc(F)c(C(=O)Nc2ccc(Cl)cc2C(F)(F)F)c1 (stereo not given)	.	.	.	.	/	/
Cc1cc(N2CCCCC2)nc2ccc(NC(=O)c3cccnc3)cc12	53	.	.	.	.	.
C/C(=N\NS(=O)(=O)c1ccc(Cl)cc1)c1ccc(C)o1	.	.	.	.	/	/
CSc1ccc(CN2CCN(CCO)CC2)cc1	80.2	.	.	.	.	.
CC(=O)c1ccc(N2CCN(CC(=O)Nc3ncc(C)s3)CC2)cc1	.	.	.	.	/	/
COc1ccc(/C=C(\C#N)c2ccccn2)c(OC)c1OC	.	.	.	.	/	/
O=C(O)c1ccc(/C=N/NC(=O)c2cc(-c3cccs3)[nH]n2)cc1	.	.	.	.	/	/
COc1ccc(C(=O)O)cc1NC(=S)NC(=O)c1cccc([N+](=O)[O-])c1C	.	.	.	.	/	/
SMILES	MITF primary	GPR151 ag	TEAD-YAP block	FBW7 activator	MITF confirm	AS interf ctr	others
Cc1cc(/C=C2/C=CC(=O)O2)oc1C	75	.	.	.	72	.	AlphaScreen DR=.
CCOC(=O)C1=C(c2ccccc2)N=c2s/c(=C\c3ccc(OC)c(C)c3)c(=O)n2C1c1c(OC)ccc2ccccc12 (stereo not given)	.	.	.	.	/	/
COc1cc(C)ccc1OCCCCN1CCNCC1	63	.	.	.	.	.
CN1CCCN(Cc2c(Cl)cccc2Cl)CC1	63.2	.	.	.	.	.
c1ccc(COc2ccc(OCCCCn3ccnc3)cc2)cc1	60	.	.	.	36	.	AlphaScreen DR=.
CC(=O)Nc1ccc(NC(=O)c2csc(Nc3nccc4ccccc34)n2)cc1	.	.	.	.	/	/
CCOC(=O)C1=C(C)N=c2s/c(=C/c3ccc(Cl)cc3Cl)c(=O)n2C1c1ccc(C)cc1 (stereo not given)	63	.	.	.	.	.
CN(c1ccc(C(F)(F)F)cn1)C1CCCCC1	60	.	.	.	.	.
Cc1cc(C)c(C)c(OCCN2CC(C)OC(C)C2)c1 (stereo not given)	71	.	.	.	.	.
COc1cc(C(=O)N2CCN(Cc3ccc(Br)cc3)CC2)cc(OC)c1OC	54	.	.	.	.	.
c1ccc2c(c1)ccc1nnc(-c3c[nH]c4ccccc34)n12	.	.	.	.	/	/
O=c1nc(SCc2ccccc2)c2c(n1CCCO)CCCC2	80.3	.	.	.	.	.
COc1cc(C(=O)N2CCN(C(=O)c3ccccc3)CC2)cc(OC)c1OC	.	.	.	.	/	/
O=C(N/N=C/c1ccccn1)C1=NNC(=O)C1CCO (stereo not given)	65.3	.	.	.	30.5	96.5
COc1ccccc1CN1CCN(C2CCC(c3ccccc3)CC2)CC1 (stereo not given)	71.3	.	.	.	.	.
O=S(=O)(c1ccc(F)cc1)N1CCN(Cc2cccc(Br)c2)CC1	59.8	.	.	.	.	.
COc1ccc(CCC(=O)NCc2ccc(Cl)cc2)cc1	.	.	.	.	/	/
Cc1ccc2nc(-c3cc(Cl)c(N)c(Cl)c3)sc2c1	.	.	.	.	/	/
COc1ccc(-c2noc(COc3ccccc3OC)n2)cc1	.	.	.	.	/	/
CCOc1cc(C2C3=C(CC(c4ccccc4)CC3=O)Nc3ccccc3N2C(=O)c2cccs2)ccc1OCc1ccc(Cl)cc1 (stereo not given)	.	.	.	.	/	/
CCOC(=O)c1cnc2ccccc2c1Nc1ccc(O)cc1	.	.	.	.	/	/
CN(CCc1ccccn1)Cc1cccc([N+](=O)[O-])c1	.	.	.	.	/	/
O=C(NCc1cccnc1)c1ccnc(-c2cccs2)c1	51	.	.	.	30	.	AlphaScreen DR=.
COc1ccc(OCC(=O)N2c3ccccc3Sc3ccc(Cl)cc32)cc1	.	.	.	.	/	/
CN1CCC(N(C)CC(O)COC(c2ccc(F)cc2)c2ccc(F)cc2)CC1 (stereo not given)	60.1	.	.	.	.	.
SMILES	MITF primary	GPR151 ag	TEAD-YAP block	FBW7 activator	MITF confirm	AS interf ctr	others
CCc1cc2c(=O)c(-c3nc4ccccc4n3C)coc2c(CN(C)C)c1O	.	.	.	.	/	/
Cc1ccccc1CN1CCN(Cc2cccnc2)CC1	84.3	.	.	.	.	.
CC1(C)CC(=O)C2=C(C1)OC1=C(C(=O)CC(C)(C)C1)C2c1ccc(-c2ccc(OC(F)(F)F)cc2)o1	.	.	.	.	/	/
Cc1cc(C(=O)N/N=C\c2ccccc2O)n[nH]1	.	.	.	.	/	/
CNC(=O)/C(C#N)=C/c1ccc(-c2ccc(Br)cc2)o1	.	.	.	.	/	/
O=C(O)c1cccc(NC(=S)N/N=C/c2ccccn2)c1	95.0	.	34.3	.	.	.
